The entries come from a sample that favours hits as a whole.
HSV augment: increases HSV replication in cells. HSV replication augmentation in cells, fold increase. maximum fold increase. actives 0.005% (n = 220,000). AID 1956; in the data active = maximum fold increase above about 1.5; inconclusive = no clear call, values can overlap the other calls; tested in PC3 cells
ROMK primary: modulates human ROMK potassium channel activity | B-score at 10 µM | Tet-inducible ROMK, thallium flux fluorescence; actives lie on both sides | AID 1918 | actives 2% (n = 130,000);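 active = signal ratio slope over the read window, or its plate-corrected B-score, at least 3 SD from the plate mean, either direction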;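 also: B-score of the F/F0 ratio slope over 7 to 12 s after thallium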
Target sequence (P48048 whole entry, looked up): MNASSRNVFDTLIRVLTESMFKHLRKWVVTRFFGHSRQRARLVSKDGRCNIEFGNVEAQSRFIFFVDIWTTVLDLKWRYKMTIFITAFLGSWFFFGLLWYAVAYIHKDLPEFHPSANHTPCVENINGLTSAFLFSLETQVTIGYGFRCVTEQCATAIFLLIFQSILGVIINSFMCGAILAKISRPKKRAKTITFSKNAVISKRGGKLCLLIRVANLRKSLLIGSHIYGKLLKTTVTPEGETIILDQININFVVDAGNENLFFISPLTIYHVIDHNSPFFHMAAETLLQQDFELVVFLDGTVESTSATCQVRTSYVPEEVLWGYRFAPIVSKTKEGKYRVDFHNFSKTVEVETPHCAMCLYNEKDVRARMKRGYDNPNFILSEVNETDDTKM
TbHK1 inh: blocks Trypanosoma brucei hexokinase 1 activity | recombinant TbHK1, G6PDH-coupled NADH A340 | actives 0.11% (n = 220,000) | AID 1430 | inhibition, % at 10 µM;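 active = inhibition of 50% or more in the single-dose primary screen; inactive = inhibition below 50%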
INS promoter inh: TRM-6 insulin promoter activity inhibition | TRM-6 cells (human fetal islet line), insulin promoter-eGFP reporter, imaging; reporter expression induced with tamoxifen | inhibition, % at 2 µM | actives 0.9% (n = 130,000) | AID 1273;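 active = inhibition above the mean plus 3 SD, with well images judged a real hit on visual review, cut at about 60% in these data, passing the limit was not always enough; inconclusive = inhibition over the cutoff but images rejected on review; inactive = inhibition not above the cutoff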
Insulin prom up: MIN6 insulin promoter up-regulation | MIN6 insulin promoter-GFP reporter, high-content imaging; active compounds read high | z-score at 5 µM | actives 0.3% (n = 190,000) | AID 1625;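 active = z-score above 3 at 5 µM with at least 500 cells counted in the well; inconclusive = wells under 500 cells, flagged as cytotoxic or low count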
ROMK hit retest: human ROMK channel modulation, retest confirmation; actives 54% (n = 3,000); normalized thallium flux (F/F0 slope) at 10 µM; ROMK thallium flux, fluorescence ratio; active compounds read low; AID 1917; shares compounds with ROMK primary;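 active = Flux at 10 µM at least 3 SD below or above vehicle control mean in one or both replicates; inconclusive = no clear call, values can overlap the other calls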
Starred values were filed as active, the others as inactive; i = inactive; ? = inconclusive; . = no result given.

SMILES	HSV augment	ROMK primary	TbHK1 inh	INS promoter inh	Insulin prom up	ROMK hit retest
COc1ccc(NS(=O)(=O)c2ccc(N3CCCC3=O)cc2)cn1	i	2.32*	-6.1	7.1	-0.03	0.0813
N=C1C(c2nc3ccccc3s2)=C(O)CN1Cc1ccccc1	i	-0.0407	-0.9	16.3	.	.
COc1ccc(NC(=O)c2cc(-c3cccc(OC)c3)on2)cc1	i	-4.42*	-8.3	-33.3	-0.35	0.0807
CCc1cc(OCCCCNCc2ccccc2)ccc1Cl	i	-3.61*	18.3	26.3	-0.08	0.0543*
O=c1[nH]c(NCCCO)nc2c1C1(CCCC1)Cc1ccccc1-2	i	-3.38*	-6.3	30.4	-0.33	0.0566*
CCn1nnnc1NCc1c(OC)ccc2ccccc12	i	1.31	-1.0	-11.8	0.65	.
COc1cc(/C=N/NC(=O)c2ccncc2)ccc1OC(=O)c1ccccc1Cl	i	-0.00985	-20.0	.	0.58	.
COC(=O)c1ccc(N2CCN(CC(=O)c3ccc(-c4ccccc4)cc3)CC2)c([N+](=O)[O-])c1	.	-0.0295	-8.4	.	0.39	.
CCOCCCNC(=O)c1ccc2c(c1)N=C(CC)c1cc(Br)ccc1S2	i	4.07*	-3.7	-273.3	-1.22	0.0839
N#CC(C#N)=C1C=CC=CN1/C(=C\c1ccco1)C(=O)c1ccc(Cl)cc1	i	-2.98*	-2.9	.	-0.48	0.045*
O=C(Nc1cc(S(=O)(=O)N2CCCCC2)ccc1O)c1ccccc1NS(=O)(=O)c1ccc(F)cc1	i	3.31*	-1.8	-43.3	-0.6	0.0892
Cc1ccn2c(C(=O)N/N=C\c3ccccc3[N+](=O)[O-])c(C)nc2c1	.	.	-31.3	.	.	.
CCOc1nc(CC)nc(NC(=O)NS(=O)(=O)c2ccccc2Cl)n1	i	-0.644	-8.7	.	0.03	.
CCCN1CCC(NC(=S)Nc2cccc(Cl)c2Cl)CC1	i	-0.0521	-2.9	.	0.01	.
CCCN(CCC)C(=O)c1cc2c(=O)[nH]c3ccc(C)cc3c2s1	i	-4.24*	-7.6	5.9	-1.49	0.0732
O=C(C[n+]1ccc(/C=N/O)cc1)N1CCCCC1	i	.	-33.0	.	-0.2	.
COc1ccc(OC)c(-c2cc(C(=O)Nc3c(C)nn(Cc4ccccc4)c3C)no2)c1	i	-2.35	-4.1	20.0	0.36	.
Cc1ccc(S(=O)(=O)N2CCCN(S(=O)(=O)c3ccc4c(c3)OCCO4)CC2)cc1	i	-3.78*	4.9	.	-0.99	?
O=C(NCC1CCCO1)c1cc2c(=O)[nH]c3ccccc3c2s1 (stereo not given)	i	-0.847	-20.3	.	0.63	.
COc1ccc(/C=C/CN2CCC(CO)(Cc3ccccc3Cl)CC2)cc1	i	-1.77*	11.4	-13.0	.	0.0631*
O=C(CC(C(=O)N1CCc2ccccc21)n1ccnc1)NCc1cccnc1 (stereo not given)	i	.	-0.3	-22.7	.	.
C/C(=N\NC(=O)c1nc2ccccn2c1C)c1cc2ccccc2o1	i	0.106	-49.2	.	-0.36	.
Cc1ccc(S(=O)(=O)C(C#N)c2nc3ccccc3nc2N2CCCC2)cc1 (stereo not given)	?	-1.91	-2.7	18.2	1.75	.
Cc1cc(C)n(-c2nc(Nc3ccccc3C(F)(F)F)nc(-n3nc(C)cc3C)n2)n1	i	.	2.2	.	.	?
CC1CCN(C(C(=O)NC2CCCCC2)c2cc3c(cc2[N+](=O)[O-])OCO3)CC1 (stereo not given)	i	-3.06*	-3.5	50.0	-0.63	0.06*
SMILES	HSV augment	ROMK primary	TbHK1 inh	INS promoter inh	Insulin prom up	ROMK hit retest
CCOC(=O)c1[nH]c(C)c(C(=O)OCCOc2cccc(C)c2)c1C	i	.	-12.0	.	-1.14	.
O=P(c1ccccc1)(c1ccccc1)C(O)c1ccncc1 (stereo not given)	i	-2.03	1.1	.	-0.08	.
CC(C)N(CCn1c(=S)[nH]c2ccccc2c1=O)C(C)C	i	3.22*	-5.5	47.8	1.03	0.0678*
C=CCn1cnc2c(nnn2Cc2ccc(F)cc2)c1=O	i	0.0274	-6.3	.	0.34	.
COC(=O)c1cc(NC(=O)c2cccc([N+](=O)[O-])c2C)ccc1Cl	i	0.525	2.5	.	0.38	.
Cc1ccc2nc(NC(=O)CSc3nncc(=O)n3N)sc2c1	i	0.547	1.0	20.0	0.14	.
Cc1cccc(OCCCN2CCCCCC2)c1	i	3.19*	1.6	-2.6	-0.08	0.0734
NCCCCC(NC(=O)C1CCCN1C(=O)C1CSSCC(N)C(=O)NC(Cc2ccc(O)cc2)C(=O)NC(Cc2ccccc2)C(=O)NC(CCC(N)=O)C(=O)NC(CC(N)=O)C(=O)N1)C(=O)NCC(N)=O (stereo not given)	.	-0.462	-2.5	-72.7	0.58	.
CCc1cc2c(=O)c(-c3nc4ccccc4[nH]3)coc2c(CN2CCCCC2)c1O	i	0.00416	-44.5	.	-0.24	.
COc1ccccc1OCC(=O)Nc1cccc(-c2nnc(-c3ccco3)o2)c1	i	.	7.2	-29.4	0.19	0.063*
COc1ccc(CC(=O)Nc2cccc(-c3nnc(-c4ccccc4)o3)c2)cc1OC	i	.	0.0	-5.4	-1.85	0.064*
COc1ccc(Cn2c(-c3ccc(OC)cc3)nc3ccccc32)cc1	.	-2.51*	-2.7	-8.6	-1.1	?
CCC(=O)NC1OC(CO)C(O)C(O)C1O (stereo not given)	i	-2.37*	-3.6	.	0.62	0.0731
NC1=NC(c2cccc(O)c2)n2c(nc3ccccc32)N1 (stereo not given)	i	0.616	-0.5	-28.6	0.39	.
O=C1C=C(N2CCOCC2)CCC1	i	.	.	.	.	.
CSCCC(NC(N)=O)C(=O)Nc1cccc(C#N)c1 (stereo not given)	i	0.836	-5.5	.	0.12	.
CCCCN(CCCC)CC(O)COc1ccccc1C(=O)Nc1ccccc1 (stereo not given)	i	-3.49*	23.9	.	-2.8	0.0532*
CCOC(=O)CNC(=O)CCCCCC(=O)NCC(=O)OCC	i	0.0918	1.7	30.3	-0.27	0.0712
COc1ccccc1C(=O)OCc1ccc2sc(C)nc2c1	i	-0.39	-6.5	.	0.1	.
COc1ccc(OCC(=O)Nc2ccc(S(=O)(=O)Nc3nc(C)cc(C)n3)cc2)cc1	i	0.769	7.9	.	-0.01	.
COC(=O)/C(C#N)=C/c1cc(C)sc1C	i	.	-19.9	.	-0.15	.
CCOC(=O)CSc1nnc(CNc2ccc(Cl)cc2)n1Cc1ccccc1	i	-3.84*	15.7	0.0	.	0.063*
CCOC(=O)C(=O)N1CCC(C(=O)OC)CC1	i	1.31	5.4	.	.	.
CN1C(=O)/C(=C/C=C2\SCCN2C)SC1=S	?	-2.96*	2.4	-40.0	2.58	0.0571*
CN(Cc1ccccc1)C(=O)COc1ccc(Br)cc1Cl	i	-0.375	9.0	.	0.17	.
CCCCCCCCCCCCOC(=O)C[N+](C)(C)C	i	-3.84*	14.6	.	-1.8	0.048*
CCc1cc(SC#N)cc(CC)c1NC(=O)CCl	i	-3.57*	-3.4	0.0	0.39	0.0472*
CCN(CCO)c1ccc(N=Nc2cc(C)[nH]n2)cc1	i	.	-16.6	.	-0.08	.
COc1ccc(CC(=O)NNC(=O)c2cccnc2)cc1OC	i	0.534	-3.1	.	0.71	.
CCOC(=O)Cn1nnnc1C(CC)N(Cc1cccs1)Cc1cc2cc(C)ccc2[nH]c1=O (stereo not given)	i	-3.97*	0.0	.	-0.33	0.0722

Screening results (PubChem BioAssay)
